According to the supplement of paper PMC6555819:

What was measured:
Assay in all cases: PBM binding z-score (relative to random genomic background probes); higher = stronger binding; sequences stand for … in GC…GCGATTGACAGCGTAGAATGAAGG
[1] = tested on: PPARg:RXRa DBDmut IVT, anti-RXR (DBD mutation: RXRa K156A/R161A, NR concentration 270 nM, RXRa partner concentration 90 nM)
Outline: (§1)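 Each nuclear receptor dimer, without ligand, was incubated for 1 h on custom Agilent 4×180K protein-binding microarrays. Binding was detected with antibodies against each partner (one per run), and scanned fluorescence was regression-normalized. The binding z-scores are referenced to random human genomic background probes.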

[2] = tested on: PPARg:RXRa IVT, anti-PPARg (NR concentration 270 nM, RXRa partner concentration 90 nM)
Outline: as §1

[3] = tested on: PPARg DBDmut:RXRa IVT, anti-PPARg (DBD mutation: PPARg1 K132A/R137A, NR concentration 270 nM, RXRa partner concentration 90 nM)
Outline: as §1

[4] = tested on: PPARg DBDmut IVT, anti-PPARg (DBD mutation: PPARg1 K132A/R137A, NR concentration 270 nM)
Outline: as §1

[5] = tested on: PPARg homodimer (NR concentration 180 nM)
Outline: as §1

[6] = tested on: PXR:RXRa (NR concentration 270 nM, RXRa partner concentration 90 nM)
Outline: as §1

[7] = tested on: PXR homodimer (NR concentration 270 nM)
Outline: as §1

[8] = tested on: RARa:RXR (NR concentration 270 nM, RXRa partner concentration 90 nM)
Outline: as §1

[9] = tested on: RARa homodimer (NR concentration 270 nM)
Outline: as §1

[10] = tested on: RARb:RXRa (NR concentration 270 nM, RXRa partner concentration 90 nM)
Outline: as §1

Sequence CGAACGAGGGCATGAGTAGATAGCAAATGCCGAT has a PBM binding z-score [1] of 2.5, a PBM binding z-score [2] of 2.07 and a PBM binding z-score [3] of -0.283. The PBM binding z-score [4] was 0.0377, the PBM binding z-score [5] was 0.101 and the PBM binding z-score [6] was 0.0706. It also gave a PBM binding z-score [7] of -0.112, a PBM binding z-score [8] of 0.0192 and a PBM binding z-score [9] of -0.164. It also gave a PBM binding z-score [10] of 1.85.
CCTTGCAGGCCAGGGTCACTCAAGCATTTCGCTT showed a PBM binding z-score [1] of 1.64, a PBM binding z-score [2] of 1.87 and a PBM binding z-score [3] of -0.933. The PBM binding z-score [4] was -1.48, the PBM binding z-score [5] was 0.75 and the PBM binding z-score [6] was 2.65. The PBM binding z-score [7] was -0.433, the PBM binding z-score [8] was 3.33 and the PBM binding z-score [9] was -0.43. The PBM binding z-score [10] was 2.79.
CCTTACGGGTCACTGACAGGTTGTAGCATTTGGA gave a PBM binding z-score [1] of 3.45, a PBM binding z-score [2] of 3.69 and a PBM binding z-score [3] of 0.239. For the same sequence, the PBM binding z-score [4] was -0.219, the PBM binding z-score [5] was 2.3 and the PBM binding z-score [6] was 3.28. For the same sequence, the PBM binding z-score [7] was -0.0802, the PBM binding z-score [8] was 4.11 and the PBM binding z-score [9] was 0.949. The PBM binding z-score [10] was 3.79.
TCGAGTAGGTTACCAATGAGGCATTCAGCTTTCT was tested, and the PBM binding z-score [1] was 3.32, the PBM binding z-score [2] was 2.35 and the PBM binding z-score [3] was 0.0818. The PBM binding z-score [4] was -0.605, the PBM binding z-score [5] was -0.815 and the PBM binding z-score [6] was -0.0047. For the same sequence, the PBM binding z-score [7] was -0.892, the PBM binding z-score [8] was 0.302 and the PBM binding z-score [9] was -1.06. It also gave a PBM binding z-score [10] of 0.723.
Work on CCTGCTATGTCATGGTCAGCTAATCTACAGTATG yielded a PBM binding z-score [1] of 0.893, a PBM binding z-score [2] of 0.445 and a PBM binding z-score [3] of 0.205. The PBM binding z-score [4] was 0.546, the PBM binding z-score [5] was -0.0268 and the PBM binding z-score [6] was -0.217. The PBM binding z-score [7] was -0.359, the PBM binding z-score [8] was -0.187 and the PBM binding z-score [9] was -0.218. It also gave a PBM binding z-score [10] of 0.913.
With ACAGACAGGGGATGAAGGTAACTCAGGCTATCAT the PBM binding z-score [1] was -0.0159, the PBM binding z-score [2] was 0.23 and the PBM binding z-score [3] was 0.918. It also gave a PBM binding z-score [4] of 0.962, a PBM binding z-score [5] of 0.411 and a PBM binding z-score [6] of 0.126. For the same sequence, the PBM binding z-score [7] was 0.556, the PBM binding z-score [8] was -0.0712 and the PBM binding z-score [9] was 0.0686. The PBM binding z-score [10] was 0.299.
CGAAGTAGGTCAGAACAGGACAGTGAAGGATGAT gave a PBM binding z-score [1] of 7.52, a PBM binding z-score [2] of 7.53 and a PBM binding z-score [3] of 0.926. It also gave a PBM binding z-score [4] of 0.783, a PBM binding z-score [5] of 1.04 and a PBM binding z-score [6] of 0.897. The PBM binding z-score [7] was -0.0169, the PBM binding z-score [8] was 0.781 and the PBM binding z-score [9] was 0.475. It also gave a PBM binding z-score [10] of 2.75.
CCTAGCAGGCCCATCTGGGTCACTCAAGGCTTGA was tested, and the PBM binding z-score [1] was 0.547, the PBM binding z-score [2] was 2.42 and the PBM binding z-score [3] was -1.01. The PBM binding z-score [4] was -1.83, the PBM binding z-score [5] was 0.0647 and the PBM binding z-score [6] was 0.362. The PBM binding z-score [7] was -0.496, the PBM binding z-score [8] was 1.21 and the PBM binding z-score [9] was -0.257. It also gave a PBM binding z-score [10] of 0.978.
ACTATTAGTTGAGACGAGGGCAACCGATAGGTTG was tested, and the PBM binding z-score [1] was 0.0589, the PBM binding z-score [2] was 0.536 and the PBM binding z-score [3] was 0.785. It also gave a PBM binding z-score [4] of 0.574, a PBM binding z-score [5] of 0.059 and a PBM binding z-score [6] of 1.64. The PBM binding z-score [7] was 0.413, the PBM binding z-score [8] was 0.859 and the PBM binding z-score [9] was 0.982. It also gave a PBM binding z-score [10] of 1.24.
CCGTCTGGGGCATAAGGTTACCATAAGCCAGCCC was tested, and the PBM binding z-score [1] was 1.52, the PBM binding z-score [2] was 1.84 and the PBM binding z-score [3] was -1.52. The PBM binding z-score [4] was -1.72, the PBM binding z-score [5] was 0.475 and the PBM binding z-score [6] was 0.566. For the same sequence, the PBM binding z-score [7] was -0.335, the PBM binding z-score [8] was 1.39 and the PBM binding z-score [9] was -0.41. For the same sequence, the PBM binding z-score [10] was 1.84.
TCTATTAGTTGCAGGGCAACCGACGAGTCCGTTT showed a PBM binding z-score [1] of 2.17, a PBM binding z-score [2] of 1.01 and a PBM binding z-score [3] of 0.15. The PBM binding z-score [4] was 1.26, the PBM binding z-score [5] was 0.494 and the PBM binding z-score [6] was 0.353. It also gave a PBM binding z-score [7] of 0.498, a PBM binding z-score [8] of 0.391 and a PBM binding z-score [9] of 0.736. It also gave a PBM binding z-score [10] of 0.851.
Sequence CCTAGTTAGTCAGGAGGTCACACACCGGATATGA has a PBM binding z-score [1] of 1.08, a PBM binding z-score [2] of 2.35 and a PBM binding z-score [3] of 1.22. The PBM binding z-score [4] was 0.693, the PBM binding z-score [5] was 3.69 and the PBM binding z-score [6] was 4.33. The PBM binding z-score [7] was 1.96, the PBM binding z-score [8] was 4.59 and the PBM binding z-score [9] was 2.45. The PBM binding z-score [10] was 3.69.
